Compounds without any hit were thinned out: in the full panel of roughly 83,000, 20% have a hit.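 Values shown are percent growth following 48 h exposure of cells in 96-well plates to a single concentration of compound; below 10 was considered active.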 A number with no mark means an inactive call. Calls of active or inactive are those of the source.
How the values were obtained:
Assay in all cases: NCI-60 one-dose screen, 48 h (100 = growth as untreated, 0 = no growth, -100 = all killed)
Conditions in all cases: 10 µM unless noted
[1] = system: RPMI-8226 leukemia
[2] = system: OVCAR-8 ovarian
[3] = system: OVCAR-5 ovarian
[4] = system: OVCAR-4 ovarian
[5] = system: SK-OV-3 ovarian
[6] = system: IGROV1 ovarian
[7] = system: OVCAR-3 ovarian
[8] = system: HS 578T breast
[9] = system: NCI/ADR-RES ovarian
[10] = system: T-47D breast

Compound | growth [1] | growth [2] | growth [3] | growth [4] | growth [5] | growth [6] | growth [7] | growth [8] | growth [9] | growth [10]
COc1ccc(C2=NN(C(C)=O)C(c3cc(OC)c(OC)c(OC)c3)C2)cc1 (stereo not given) | 93.9% | 108% | 111% | 112% | 108% | 92.8% | 88.6% | 244% | 83% | 92.1%
Oc1[nH]c2ccccc2c1/C=c1/ccc2c(c1)N=C(c1cc(F)cc(F)c1)N=2 | 27.5% | 76.9% | 85% | 57.8% | 85% | 63.3% | 55.9% | 69.4% | 61.4% | 40.3%
CC1(C)OC(=O)C(=Cc2ccccc2Br)C(=O)O1 | 95.5% | 99.4% | 96.6% | 102% | 111% | 102% | 106% | 101% | 106% | 102%
O=c1[nH]c(Cl)nc2c1cnn2-c1ccccc1 | 51.7% | 106% | 97.2% | 82.6% | 110% | 108% | 93.4% | 93.4% | 96.3% | 98.4%
CC[C@H](C)C(=O)O[C@H]1C[C@@H](C)C=C2C=C[C@H](C)[C@H](CC[C@@H]3C[C@@H](O)CC(=O)O3)[C@H]21 | 71.8% | 61.9% | 87.2% | 111% | 83.7% | 55.9% | 102% | 94% | 32.1% | 96.7%
O=C(CCc1nnc(Cn2ccnc2)o1)c1nc2ccccc2[nH]1 | 117% | 105% | 103% | 107% | 108% | 106% | 118% | 112% | 99.8% | 102%
COc1cc(C2NC(c3ccc(Cl)cc3)C(C)/C(=N/NC(N)=S)C2C)cc(OC)c1OC (stereo not given) | 74.2% | 87.3% | 98% | 87% | 101% | 89.7% | 98.6% | 98.1% | 94.1% | 82.7%
Cc1cc(O)c2c(c1)C[C@H]1[C@@H]3CC[C@H]4CC(=O)CC[C@]4(C)[C@H]3CC(=O)[C@]21C | 56.6% | 97.4% | 79.7% | 109% | 114% | 126% | 98% | 33% | 83.8% | 67.9%
ClC1C2CC(c3ccccc32)C1Cl (stereo not given) | 97.6% | 113% | 102% | 112% | 115% | 118% | 113% | 113% | 106% | 103%
C=C1CC[C@@H]2[C@](C)(COC(C)=O)[C@H](OC(C)=O)CC[C@@]2(C)[C@@H]1CC(Nc1ccc(S(=O)(=O)Nc2cc(C)on2)cc1)C1=CCOC1=O (stereo not given in full) | -15.2% (active) | 16.1% | 52.2% | 68.2% | 109% | 62.6% | 7.95% (active) | 89.5% | 31.6% | 63.6%
COc1cc(C2C=C(c3ccc(C)cc3)Nc3nc(SC)[nH]c(=O)c32)ccc1Oc1ccnc2cc(Cl)ccc12 (stereo not given) | 65.6% | 83.4% | 84.3% | 86.3% | 106% | 90.5% | 81.1% | 90.8% | 72.6% | 82.3%
C=C(C)[C@H]1CC/C(C)=C/CC[C@]2(C)O[C@H]2CC/C(COC(C)=O)=C\C1=O | -80.2% (active) | 107% | 98.7% | 123% | 111% | 74.4% | 164% | 119% | 102% | 95.1%
Cc1cc(NC(=O)Nc2cc(Cl)ccc2C)no1 | 88.8% | 110% | 104% | 99.6% | 99.7% | 68.5% | 117% | 125% | 101% | 89.4%
O=C(O)c1ccc(NC(=O)c2ccc(Nc3ccnc(C(F)(F)F)c3)cc2)cc1 | 98.3% | 102% | 107% | 103% | 98.9% | 105% | 104% | 96.8% | 102% | 93.8%
O[C@@H]1Cc2ccc3ccccc3c2N[C@H](c2ccoc2)C1 | 103% | 101% | 100% | 99.1% | 102% | 109% | 115% | 104% | 103% | 93.8%
O=NC1CC=CCC1c1ccccc1 (stereo not given) | 114% | 108% | 94.5% | 106% | 111% | 111% | 118% | 125% | 104% | 111%
COC(=O)CCC1=C(C)/C(=C/c2[nH]c(-c3ccc[nH]3)cc2OC)N=C1C | -57% (active) | 10% | 35% | 23.4% | 40% | 25.9% | -56.9% (active) | 1.28% (active) | 14.8% | -36% (active)
N#Cc1cccc(/C=C(/C(=O)c2ccccc2)c2ccccc2)c1 | -4.62% (active) | 20.4% | 80.4% | 50.9% | 110% | 73.8% | 36.4% | 55.4% | 40.1% | 74.4%
Nc1ccc2c3c(cccc13)-c1ccccc1-2 | 33.9% | 99.1% | 99.8% | 86.1% | 99.6% | 84% | 88.4% | 89.2% | 95.2% | 92.3%
O=c1ccn(C2CCCO2)c(=O)[nH]1 (stereo not given) | 108% | 102% | 111% | 119% | 112% | 114% | 115% | 112% | 110% | 105%
O=C(Nc1cccc(-n2cc(-c3ccncc3)c(-c3ccc(O)c(Cl)c3)n2)c1)Nc1ccc(Cl)c(C(F)(F)F)c1 | -27.4% (active) | -44.7% (active) | 39.4% | -5.46% (active) | 4.82% (active) | -20.9% (active) | -21.1% (active) | -0.107% (active) | 11.3% | -10% (active)
COc1cc2c(cc1OCCCCCn1c(-c3ccc(OCc4ccccc4)cc3)nc3cc(N4CCOCC4)ccc31)N=C[C@@H]1CCCN1C2=O | 19.4% | 21.2% | 9.51% (active) | 21.4% | 35.3% | -58.7% (active) | 4.07% (active) | 12.4% | 23.8% | 19%
Clc1ccc(CCC(Cn2ccnc2)Sc2c(Cl)cccc2Cl)cc1 (stereo not given) | 25.2% | 63.8% | 68% | 60.4% | 91.1% | 59% | 59.4% | 90.8% | 28.2% | 39.5%
CCN(CC)CCOc1ccccc1-n1c(C)ccc1-c1ccccc1 | 63.2% | 97.5% | 101% | 106% | 99.5% | 71.4% | 78.9% | 82.5% | 85.4% | 91.9%
C/C(=C\CCc1ccsc1)CC/C=C(\C)CCCN1CCC(CO)CC1 | -31.1% (active) | 62.8% | 63.9% | 40.8% | 55.5% | 56.1% | 48.6% | 28.3% | 51% | 27.1%
N=C(N)/N=C(\CCc1nc2ccccc2[nH]1)c1nc2ccccc2[nH]1 | 105% | 105% | 90% | 107% | 108% | 114% | 109% | 99.4% | 93.4% | 99.7%
CCCCCCCCCCCCCCCCN=C(CC(=O)O)C(=O)O | 103% | 107% | 116% | 34.8% | 105% | 88.6% | 107% | 96.9% | 105% | 102%

From PubChem BioAssay (NCI)
